# Compounds with a hit are over-represented: about 3.3% of the library has one in this group of screens.
# AmpC no deterg = blocks E. coli AmpC beta-lactamase in detergent-free assay; P00811; AmpC nitrocefin hydrolysis, absorbance 480 nm, 0.0001% Triton; Potency, µM (top dose mostly 57.1 µM), actives largely listed as inhibitors; 330,000 tested, 0.52% active; AID 485341; further: nearly all actives have a fitted effect of over 20% in size
# Target sequence (P00811 whole entry, looked up): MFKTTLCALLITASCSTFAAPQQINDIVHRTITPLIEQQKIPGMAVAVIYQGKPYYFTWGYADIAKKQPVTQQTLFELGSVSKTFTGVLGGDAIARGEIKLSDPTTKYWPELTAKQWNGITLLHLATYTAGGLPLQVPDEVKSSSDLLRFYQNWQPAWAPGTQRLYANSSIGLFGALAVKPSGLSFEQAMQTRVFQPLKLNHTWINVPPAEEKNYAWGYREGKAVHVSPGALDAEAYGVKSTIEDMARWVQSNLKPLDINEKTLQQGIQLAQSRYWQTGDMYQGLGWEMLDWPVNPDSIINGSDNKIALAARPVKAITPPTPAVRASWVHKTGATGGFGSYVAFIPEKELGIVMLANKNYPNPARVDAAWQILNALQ
#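 AmpC (5.3 nM in the dispensed reagent) in 20 mM phosphate pH 7.0 with 0.01% (detergent screen) or 0.0001% Triton X-100 was preincubated with compounds for 15 min at room temperature. Nitrocefin was then added from an 800 uM solution, and hydrolysis was followed at 480 nm.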
# Sm TGR block = blocks Schistosoma mansoni thioredoxin glutathione reductase. 360,000 tested, 3% active. AID 485364. Potency, µM (highest dose often 114 µM), usual class: inhibitors. purified TGR, DTNB reduction, TNB absorbance 405 nm. Q962Y6; further: nearly all actives have a fitted effect of over 60% in size
#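 Kinetic colorimetric format: TGR-catalysed, NADPH-driven DTNB reduction monitored via TNB absorbance. Enzyme dispensed at 20 nM; compound exposure 15 min at room temperature before reaction start.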
# AmpC inh detg = inhibitors of E. coli AmpC beta-lactamase with detergent; Potency, µM (top dose mostly 114 µM), most hits filed as inhibitors; AmpC hydrolysis of nitrocefin, absorbance 480 nm, 0.01% Triton; P00811; 370,000 tested, 0.041% active; further: nearly all actives have a fitted effect of over 25% in size
#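 AmpC (5.3 nM in the dispensed reagent) in 20 mM phosphate pH 7.0 with 0.01% (detergent screen) or 0.0001% Triton X-100 was preincubated with compounds for 15 min at room temperature. Nitrocefin was then added from an 800 uM solution, and hydrolysis was followed at 480 nm.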
# Hits are given with their value; 0 = inactive; ? = inconclusive; - = no result given. The call rests on the fitted dose curve; in most records, active means well fitted curve in the direction sought with a large enough effect; inconclusive means small, poorly fitted or top-dose-only effect, or another doubt; inactive means no such curve, though single readings can be large; an effect the other way counts as inactive or inconclusive.
SMILES,AmpC no deterg,Sm TGR block,AmpC inh detg
COC(=O)Cn1c(CCC(=O)O)ccc1-c1ccccc1,0,?,?
CC(C)CN(CCCNC(=O)c1cc(=O)[nH]c2ccc(S(=O)(=O)N3CCCCCC3)cc12)CC(C)C,-,0,0
Cc1ccc(C(=O)c2c3ccc(C(F)(F)F)cc3[n+]([O-])n2CCCN)cc1,0,0,0
Cc1ccc(CNC(=O)[C@H](C)[C@H]2C[C@]2(C)[C@H](NC(=O)OCc2ccccc2)c2ccccc2)o1,0,31.6µM,?
COc1ccc(/C(O)=C2/C(=O)C(=O)N(CCCN3CCOCC3)C2c2ccc(C)cc2)cc1 (configuration not stated),0,0,?
CC(C)(C)c1ccccc1NC(=O)CN1C(=O)NC(Cc2ccccc2)C1=O (configuration not stated),0,50µM,0
COc1ccc2c(c1)O/C(=C\c1ccco1)C2=O,0,7.94µM,0
CCOc1ccc(C2C(C(=O)c3ccco3)=C(O)C(=O)N2CCN2CCOCC2)cc1OCC (configuration not stated),0,?,0
O=C(NC[P+](=O)O)OCc1ccccc1,0,0,?
Cc1ccc(NC(=S)Nc2cccc(-c3n[nH]c(=S)o3)c2)cc1,0,12.6µM,0
N#CC1=C(N)OC2=C(CCC/C2=C/c2ccoc2)C1c1ccoc1 (configuration not stated),0.282µM,17.8µM,0
COc1ccc(-n2cc(CNCCCN3CCCC3=O)c(-c3ccccc3Cl)n2)cc1,0,45µM,0
CCCN1C(=O)c2cc(C(=O)NC3CCCCCC3)ccc2C1O (configuration not stated),1.41µM,0,?
Oc1ccc(O)c(/C(=N/Nc2ccccc2)c2ccccc2)c1,0,6.3µM,0
Cc1ccc2c(CN3CCC(C(N)=O)CC3)cc(=O)oc2c1C,0,0,0
O=C(c1ccc(N2CCN(C3CC(=O)N(Cc4cccs4)C3=O)CC2)cc1)c1cccnc1 (configuration not stated),0,0,0
O=C1CC(N2CCN(CCc3ccccn3)CC2)C(=O)N1c1ccc(Cl)cc1 (configuration not stated),0,0,0
NC(=O)c1ccc(/C(N)=N/S(=O)(=O)c2cc(C(F)(F)F)cc(C(F)(F)F)c2)cc1,0,0,0
CCc1nnc(NS(=O)(=O)c2ccc(NC(=S)NC(=O)c3ccc(Br)cc3)cc2)s1,0,?,?
COc1cccc(NC(=O)C/C(C)=N/NC(=O)c2ccccc2Cl)c1,0,0,0
O=C1NCCN(Cc2c(F)cccc2Cl)C1CC(=O)N1CCCO1 (configuration not stated),0,28.2µM,0
O=Cc1cn(-c2ccccc2)nc1-c1ccccc1,0,0,?
NCCCn1c(C(=O)c2cc(Cl)c(N)c(Cl)c2)c2ccccc2[n+]1[O-],0,35µM,0
Cc1ccc(Nc2nc3ccccc3nc2Nc2c(C)n(C)n(-c3ccccc3)c2=O)cc1,0,0,?
Oc1ccc2ccccc2c1CNc1ccc(Br)cn1,0,0,0
SMILES,AmpC no deterg,Sm TGR block,AmpC inh detg
C=C1C(=O)O[C@@H]2[C@H]1[C@@H](OC(=O)/C(C)=C/C)C/C(C)=C\C(=O)/C=C(\C)[C@@H]2O,0,5.62µM,0
COCCNCC(=O)Nc1ccc(C)c(S(=O)(=O)N2CCCCC2)c1,0,0,0
CCCCCC1CC(CC(=O)O)C(=O)O1 (configuration not stated),0,0,?
O=C(O)CCCN1C(=O)/C(=C/C=C/c2ccco2)SC1=S,0,1.8µM,0
Cn1cnnc1Sc1cc(N2CCN(S(=O)(=O)c3ccccc3)CC2)ccc1[N+](=O)[O-],0,0,0
O=[N+]([O-])c1ccc(Sc2nnnn2-c2ccccc2)c(Cl)c1,0,?,0
COC(=O)c1cccc(NC(=S)Nc2ccccc2Cl)c1,0,22µM,0
Cc1ccc(-c2nnc3c(C(F)(F)F)nc4ccccc4n23)cc1,0.141µM,0,?
CN1CCN(S(=O)(=O)c2ccc(Sc3nnnn3-c3ccccc3)c([N+](=O)[O-])c2)CC1,0,7.08µM,?
Cc1ccc(S(=O)(=O)CCNC(=O)Cc2ccccc2)cc1,0,0,0
COc1ccccc1S(=O)(=O)NCc1ccc(C(=O)NC(C)c2ccccn2)cc1 (configuration not stated),0,0,0
COc1ccc2cc(/C=C/C(=O)N3CCN(CC(=O)N4CCCCCC4)CC3)ccc2c1,0,0,0
NC(=S)Nc1cccc(-c2n[nH]c(=S)o2)c1,0,0,0
O=C(O)CCc1ccc(-c2ccc(Br)cc2)n1Cc1ccco1,0,50µM,0
COc1ccc(NC(=O)c2ccc(-c3ccc([N+](=O)[O-])cc3)o2)cc1OC,0,0,0
O=C(C[C@@H]1C/C=C\C[C@@H](Cc2ccc(F)cc2)C(=O)OCCNC1=O)N[C@H](CO)Cc1ccccc1,0,-,-
Cc1ccc(-c2cc(C(F)F)n3ncc(C(=O)Nc4ccc(S(=O)(=O)Nc5ccccc5C)cc4)c3n2)cc1,0,0,?
CC(=O)c1ccc(NC(=O)COC(=O)c2ccccc2Nc2ccccc2)cc1,0,0,0
NC(=O)CCn1c(C(=O)c2cc(Cl)c(N)c(Cl)c2)c2ccccc2[n+]1[O-],0,0,0
O=C(CC1OC(=O)c2ccccc21)Nc1cccc(S(=O)(=O)N2CCCCCC2)c1 (configuration not stated),?,0,0
CC1CCN(C(=O)c2ccc(S(=O)(=O)Cc3cccc(F)c3)c([N+](=O)[O-])c2)CC1,0,3.55µM,0
O=C(c1ccco1)N1CCCC(c2nc3c(nnn3Cc3c(Cl)cccc3Cl)c(=O)[nH]2)C1 (configuration not stated),0,0,0
COc1cc(C(=O)Oc2ccccc2/C=N/NC(=O)c2ccc(Cl)cc2Cl)cc(OC)c1OC,?,0,0
O=C1C=CC(=O)C=C1,0,-,-
O=C(c1ccc(S(=O)(=O)Cc2cc(F)ccc2F)c([N+](=O)[O-])c1)N1CCCCC1,0,8.91µM,0
SMILES,AmpC no deterg,Sm TGR block,AmpC inh detg
O=C(C1=C[C@@H](c2ccc3c(c2)OCO3)C[C@@H](OCCCCO)O1)N1CCN(Cc2ccc3c(c2)OCO3)CC1,0,0,0
Cc1cc(Sc2nc(N)ncc2[N+](=O)[O-])ncn1,0,2.24µM,0
N#Cc1cc(NC(=O)c2ccc(F)cc2)c(=O)n2c1[nH]c1ccccc12,0,0,0
O=C1CC(N2CCN(C/C=C/c3ccccc3)CC2)C(=O)N1Cc1ccc(N2CCCC2=O)cc1 (configuration not stated),0,0,?
CC1C/C(=N/O)C(C)CN1 (configuration not stated),0,?,0
c1ccc(C2CC3CC(c4ccco4)N2O3)cc1 (configuration not stated),?,35.5µM,0
CCC1C(=O)N=C(SCC(=O)Nc2ccc(C)cc2)N(c2ccccc2)C1=O (configuration not stated),0,0,0
C/C=C/c1ccc(Oc2nnnn2-c2ccc(C(=O)O)cc2)c(OC)c1,0,35.5µM,0
O=C1C2C3C=CC(C4CC34)C2C(=O)N1Cc1ccccc1 (configuration not stated),0,0,0
Cc1ccc(-c2cn3c(n2)sc2cc(C(=O)NC4CCCCCC4)ccc23)c(C)c1,-,0,0
